# Results reported in publication PMC7862700, “An all-to-all approach to the identification of sequence-specific readers for epigenetic DNA modifications on cytosine”.
# How the values were obtained:
# Assay in all cases: DAPPL (digital affinity profiling via proximity ligation, sequencing); 10 mM Tris-HCl pH 7.5, 50 mM NaCl, 1 mM DTT, 4% glycerol, room temperature, 30 min; GST-TFs on glutathione beads, 16-mer random dsDNA library, 0.1% formaldehyde crosslink after washing; high values mean tight binding
# [1] = molecular target: T1, FLI1 (Homo sapiens, UniProt Q01543 1-452); details: protein: recombinant; tags: N-terminal GST; dsDNA, one strand shown
# T1 sequence: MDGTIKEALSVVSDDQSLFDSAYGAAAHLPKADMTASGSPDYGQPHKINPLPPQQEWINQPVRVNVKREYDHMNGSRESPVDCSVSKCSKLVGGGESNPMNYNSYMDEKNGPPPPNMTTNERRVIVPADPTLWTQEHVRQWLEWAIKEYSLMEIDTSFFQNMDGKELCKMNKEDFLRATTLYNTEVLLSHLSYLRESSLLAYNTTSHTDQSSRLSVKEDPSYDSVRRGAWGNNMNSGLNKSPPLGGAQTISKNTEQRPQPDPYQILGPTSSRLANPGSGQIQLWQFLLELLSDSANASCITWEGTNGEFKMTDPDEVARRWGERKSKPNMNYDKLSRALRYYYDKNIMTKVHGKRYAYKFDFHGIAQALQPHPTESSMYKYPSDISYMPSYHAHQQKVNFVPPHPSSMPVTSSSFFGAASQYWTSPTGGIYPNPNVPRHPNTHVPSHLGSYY
# Method in brief: (§1)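 Pools of DNA-barcoded human transcription factors, expressed in yeast as GST fusions on glutathione beads and combined with a tag-only sample, were incubated with 200 nmole of a 16-mer random double-stranded DNA library. Incubation took 30 min at room temperature in Tris/NaCl/DTT/glycerol buffer and was followed by washing, 0.1% formaldehyde crosslinking, proximity ligation (BsaI/T4 ligase, 1 h, 37 °C), PCR amplification and sequencing on an Illumina NextSeq500. Binding signal is the ratio of a hexamer's read frequency for a factor to its frequency for the tag-only sample.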
# [2] = molecular target: T2, ELK1 (Homo sapiens, UniProt P19419 1-428); details: protein: recombinant; tags: N-terminal GST; dsDNA, one strand shown
# T2 sequence: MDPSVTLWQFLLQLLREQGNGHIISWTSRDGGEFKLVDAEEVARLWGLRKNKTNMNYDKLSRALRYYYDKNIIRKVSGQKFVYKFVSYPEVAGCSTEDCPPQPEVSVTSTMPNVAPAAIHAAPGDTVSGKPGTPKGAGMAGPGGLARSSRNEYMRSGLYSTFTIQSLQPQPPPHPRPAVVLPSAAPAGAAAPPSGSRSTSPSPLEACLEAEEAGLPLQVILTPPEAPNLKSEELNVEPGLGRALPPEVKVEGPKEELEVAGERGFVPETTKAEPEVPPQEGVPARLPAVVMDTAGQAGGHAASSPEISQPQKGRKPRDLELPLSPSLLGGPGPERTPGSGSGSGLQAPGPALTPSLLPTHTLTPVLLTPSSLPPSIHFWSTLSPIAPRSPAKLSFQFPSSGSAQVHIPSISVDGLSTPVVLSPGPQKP
# Method in brief: as §1
# [3] = molecular target: T3, GABPA (Homo sapiens, UniProt Q06546 1-454); details: protein: recombinant; tags: N-terminal GST; dsDNA, one strand shown
# T3 sequence: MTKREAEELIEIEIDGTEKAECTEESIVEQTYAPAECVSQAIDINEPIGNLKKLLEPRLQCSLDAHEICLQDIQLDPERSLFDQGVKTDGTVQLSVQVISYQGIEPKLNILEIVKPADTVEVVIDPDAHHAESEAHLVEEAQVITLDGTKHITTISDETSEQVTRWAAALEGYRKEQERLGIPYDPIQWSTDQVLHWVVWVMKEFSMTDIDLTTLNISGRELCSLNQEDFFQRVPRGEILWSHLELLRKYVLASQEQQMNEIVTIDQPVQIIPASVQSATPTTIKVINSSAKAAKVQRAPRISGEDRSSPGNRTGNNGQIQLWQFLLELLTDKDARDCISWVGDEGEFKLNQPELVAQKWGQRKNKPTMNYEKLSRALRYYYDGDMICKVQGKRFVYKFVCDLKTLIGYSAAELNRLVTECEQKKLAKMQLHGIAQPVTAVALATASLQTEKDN
# Method in brief: as §1
# [4] = molecular target: T4, ERG (Homo sapiens, UniProt P11308 1-479); details: protein: recombinant; tags: N-terminal GST; dsDNA, one strand shown
# T4 sequence: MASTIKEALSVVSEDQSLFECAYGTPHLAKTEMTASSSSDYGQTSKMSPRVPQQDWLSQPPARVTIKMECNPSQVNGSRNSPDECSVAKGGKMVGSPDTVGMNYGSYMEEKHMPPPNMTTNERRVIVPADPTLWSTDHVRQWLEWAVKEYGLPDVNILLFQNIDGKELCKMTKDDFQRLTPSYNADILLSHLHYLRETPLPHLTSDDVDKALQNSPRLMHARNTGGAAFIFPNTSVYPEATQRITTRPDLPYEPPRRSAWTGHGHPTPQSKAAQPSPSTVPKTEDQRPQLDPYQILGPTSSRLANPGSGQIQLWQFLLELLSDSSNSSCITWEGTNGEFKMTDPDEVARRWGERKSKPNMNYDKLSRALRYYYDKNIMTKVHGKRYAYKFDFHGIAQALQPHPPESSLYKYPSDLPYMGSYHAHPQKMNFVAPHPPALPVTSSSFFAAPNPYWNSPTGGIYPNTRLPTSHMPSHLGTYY
# Method in brief: as §1
# [5] = molecular target: ELF1 (Homo sapiens, UniProt P32519 1-619); details: protein: recombinant; tags: N-terminal GST; dsDNA, one strand shown
# Method in brief: as §1
# [6] = molecular target: T5, EHF (Homo sapiens, UniProt Q9NZC4 1-300); details: protein: recombinant; tags: N-terminal GST; dsDNA, one strand shown
# T5 sequence: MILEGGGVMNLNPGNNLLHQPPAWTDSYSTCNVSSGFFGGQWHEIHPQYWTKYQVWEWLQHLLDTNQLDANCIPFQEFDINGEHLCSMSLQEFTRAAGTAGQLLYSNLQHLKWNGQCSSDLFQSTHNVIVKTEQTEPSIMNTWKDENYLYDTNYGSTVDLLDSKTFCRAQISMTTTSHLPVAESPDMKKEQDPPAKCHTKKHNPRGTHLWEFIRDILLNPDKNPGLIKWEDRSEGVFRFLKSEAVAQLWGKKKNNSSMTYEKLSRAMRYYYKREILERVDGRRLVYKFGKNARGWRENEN
# Method in brief: as §1
# [7] = molecular target: SPI1 (Homo sapiens, UniProt P17947 1-270); details: protein: recombinant; tags: N-terminal GST; dsDNA, one strand shown
# Method in brief: as §1
# [8] = molecular target: SPIB (Homo sapiens, UniProt Q01892 1-262); details: protein: recombinant; tags: N-terminal GST; dsDNA, one strand shown
# Method in brief: as §1
# [9] = molecular target: T6, ELK3 (Homo sapiens, UniProt P41970 1-407); details: protein: recombinant; tags: N-terminal GST; dsDNA, one strand shown
# T6 sequence: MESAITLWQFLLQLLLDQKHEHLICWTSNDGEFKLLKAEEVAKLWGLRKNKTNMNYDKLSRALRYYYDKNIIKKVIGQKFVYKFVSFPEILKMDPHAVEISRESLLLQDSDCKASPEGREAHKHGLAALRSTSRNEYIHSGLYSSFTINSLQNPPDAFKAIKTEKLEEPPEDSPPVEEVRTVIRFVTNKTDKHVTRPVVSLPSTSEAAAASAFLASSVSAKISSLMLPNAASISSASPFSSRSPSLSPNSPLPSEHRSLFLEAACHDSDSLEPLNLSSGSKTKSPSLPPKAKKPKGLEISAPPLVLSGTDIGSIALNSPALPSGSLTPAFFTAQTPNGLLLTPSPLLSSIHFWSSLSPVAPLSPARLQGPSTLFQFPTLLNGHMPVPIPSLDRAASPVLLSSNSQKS
# Method in brief: as §1
# [10] = molecular target: T7, FEV (Homo sapiens, UniProt Q99581 1-238); details: protein: recombinant; tags: N-terminal GST; dsDNA, one strand shown
# T7 sequence: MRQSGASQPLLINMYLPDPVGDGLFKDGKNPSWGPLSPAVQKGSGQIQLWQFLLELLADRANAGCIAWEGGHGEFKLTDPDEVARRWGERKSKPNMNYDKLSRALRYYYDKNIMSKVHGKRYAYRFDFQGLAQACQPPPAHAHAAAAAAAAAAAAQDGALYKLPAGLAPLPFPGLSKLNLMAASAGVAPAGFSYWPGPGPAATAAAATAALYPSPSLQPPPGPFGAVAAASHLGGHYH
# Method in brief: as §1
# [11] = molecular target: ETV5 (Homo sapiens, UniProt P41161 1-510); details: protein: recombinant; tags: N-terminal GST; dsDNA, one strand shown
# Method in brief: as §1
# [12] = molecular target: HSF1 (Homo sapiens, UniProt Q00613 1-529); details: protein: recombinant; tags: N-terminal GST; chain copies: 3; dsDNA, one strand shown
# Method in brief: as §1
# [13] = molecular target: T8, SPIC (Homo sapiens, UniProt Q8N5J4 1-248); details: protein: recombinant; tags: N-terminal GST; dsDNA, one strand shown
# T8 sequence: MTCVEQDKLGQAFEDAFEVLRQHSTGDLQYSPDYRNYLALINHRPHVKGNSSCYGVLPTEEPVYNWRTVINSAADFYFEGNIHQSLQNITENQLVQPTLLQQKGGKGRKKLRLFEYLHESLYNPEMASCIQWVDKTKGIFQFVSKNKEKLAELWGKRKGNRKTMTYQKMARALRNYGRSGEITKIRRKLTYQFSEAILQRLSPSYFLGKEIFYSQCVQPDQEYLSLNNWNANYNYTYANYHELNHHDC
# Method in brief: as §1
# [14] = molecular target: ELF4 (Homo sapiens, UniProt Q99607 1-663); details: protein: recombinant; tags: N-terminal GST; dsDNA, one strand shown
# Method in brief: as §1
# [15] = molecular target: T9, ELK4 (Homo sapiens, UniProt P28324-2 1-405); details: protein: recombinant; tags: N-terminal GST; dsDNA, one strand shown
# T9 sequence: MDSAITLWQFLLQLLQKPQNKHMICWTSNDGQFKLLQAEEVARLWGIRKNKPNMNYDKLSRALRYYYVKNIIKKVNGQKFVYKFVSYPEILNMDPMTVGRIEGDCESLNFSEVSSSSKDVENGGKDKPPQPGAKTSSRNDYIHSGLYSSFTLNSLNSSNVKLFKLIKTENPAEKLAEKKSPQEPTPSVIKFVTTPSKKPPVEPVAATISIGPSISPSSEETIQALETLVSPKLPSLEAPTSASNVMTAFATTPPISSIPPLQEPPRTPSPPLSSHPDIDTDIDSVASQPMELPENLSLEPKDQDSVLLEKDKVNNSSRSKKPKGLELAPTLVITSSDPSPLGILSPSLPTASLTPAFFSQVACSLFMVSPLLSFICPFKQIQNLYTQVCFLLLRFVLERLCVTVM
# Method in brief: as §1
# [16] = molecular target: T10, ETV2 (Homo sapiens, UniProt O00321 1-342); details: protein: recombinant; tags: N-terminal GST; dsDNA, one strand shown
# T10 sequence: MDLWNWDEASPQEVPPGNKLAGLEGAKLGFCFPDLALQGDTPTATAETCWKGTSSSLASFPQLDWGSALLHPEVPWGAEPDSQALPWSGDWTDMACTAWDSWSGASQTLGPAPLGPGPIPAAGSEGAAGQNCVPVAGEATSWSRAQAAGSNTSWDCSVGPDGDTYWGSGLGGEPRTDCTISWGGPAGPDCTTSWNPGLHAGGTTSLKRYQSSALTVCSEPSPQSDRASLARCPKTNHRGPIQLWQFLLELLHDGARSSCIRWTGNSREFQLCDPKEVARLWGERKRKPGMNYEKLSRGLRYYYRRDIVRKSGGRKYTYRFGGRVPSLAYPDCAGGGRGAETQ
# Method in brief: as §1
# [17] = molecular target: T11, ELF3 (Homo sapiens, UniProt P78545 1-371); details: protein: recombinant; tags: N-terminal GST; dsDNA, one strand shown
# T11 sequence: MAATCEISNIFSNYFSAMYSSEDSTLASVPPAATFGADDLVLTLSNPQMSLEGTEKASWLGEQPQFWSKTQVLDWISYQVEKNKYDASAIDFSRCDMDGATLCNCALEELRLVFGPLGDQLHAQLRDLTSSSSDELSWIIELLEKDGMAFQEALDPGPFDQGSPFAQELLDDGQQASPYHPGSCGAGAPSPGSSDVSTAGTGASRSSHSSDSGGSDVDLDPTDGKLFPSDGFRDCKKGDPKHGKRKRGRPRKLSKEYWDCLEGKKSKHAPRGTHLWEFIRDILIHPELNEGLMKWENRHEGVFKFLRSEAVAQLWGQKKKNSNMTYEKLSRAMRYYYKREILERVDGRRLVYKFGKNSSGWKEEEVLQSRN
# Method in brief: as §1
# [18] = molecular target: CRX (Homo sapiens, UniProt O43186 1-299); details: protein: recombinant; tags: N-terminal GST; dsDNA, one strand shown
# Method in brief: as §1
# [19] = molecular target: ETV1 (Homo sapiens, UniProt P50549 1-477); details: protein: recombinant; tags: N-terminal GST; dsDNA, one strand shown
# Method in brief: as §1
# ETV5, sequence (P41161 whole entry): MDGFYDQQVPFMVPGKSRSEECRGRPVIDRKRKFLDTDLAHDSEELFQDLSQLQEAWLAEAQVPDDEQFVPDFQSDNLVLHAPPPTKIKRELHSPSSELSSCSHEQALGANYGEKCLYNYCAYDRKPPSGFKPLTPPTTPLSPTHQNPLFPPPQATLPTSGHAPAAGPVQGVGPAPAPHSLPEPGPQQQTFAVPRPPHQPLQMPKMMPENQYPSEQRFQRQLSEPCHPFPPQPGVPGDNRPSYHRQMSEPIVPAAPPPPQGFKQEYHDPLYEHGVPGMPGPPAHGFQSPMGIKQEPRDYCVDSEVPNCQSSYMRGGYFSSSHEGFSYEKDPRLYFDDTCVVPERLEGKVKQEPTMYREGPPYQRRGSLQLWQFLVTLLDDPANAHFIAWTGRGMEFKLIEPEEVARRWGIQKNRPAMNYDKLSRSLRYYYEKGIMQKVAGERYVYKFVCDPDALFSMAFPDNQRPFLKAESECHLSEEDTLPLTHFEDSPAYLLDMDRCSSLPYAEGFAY
# SPIB, sequence (Q01892 whole entry): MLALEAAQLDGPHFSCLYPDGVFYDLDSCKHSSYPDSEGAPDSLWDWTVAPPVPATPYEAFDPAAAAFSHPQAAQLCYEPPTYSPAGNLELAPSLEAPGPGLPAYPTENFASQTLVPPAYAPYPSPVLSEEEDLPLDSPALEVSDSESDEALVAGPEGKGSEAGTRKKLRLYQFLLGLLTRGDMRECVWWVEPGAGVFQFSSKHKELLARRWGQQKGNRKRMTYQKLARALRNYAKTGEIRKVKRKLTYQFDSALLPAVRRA
# HSF1, sequence (Q00613 whole entry): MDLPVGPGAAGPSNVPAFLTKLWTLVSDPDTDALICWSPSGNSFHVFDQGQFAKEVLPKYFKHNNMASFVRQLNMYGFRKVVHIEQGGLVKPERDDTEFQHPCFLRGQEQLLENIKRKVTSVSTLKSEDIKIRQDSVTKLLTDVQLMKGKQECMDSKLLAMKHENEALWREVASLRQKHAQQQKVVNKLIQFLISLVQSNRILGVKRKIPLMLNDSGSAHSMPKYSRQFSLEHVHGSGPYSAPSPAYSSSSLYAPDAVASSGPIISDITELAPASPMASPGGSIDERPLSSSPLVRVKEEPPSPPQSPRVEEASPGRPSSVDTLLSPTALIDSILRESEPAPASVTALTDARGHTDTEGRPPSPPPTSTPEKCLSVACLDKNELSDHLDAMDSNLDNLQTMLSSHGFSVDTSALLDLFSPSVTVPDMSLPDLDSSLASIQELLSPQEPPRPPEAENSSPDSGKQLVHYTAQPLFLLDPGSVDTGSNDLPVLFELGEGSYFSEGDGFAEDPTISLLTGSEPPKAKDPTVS
# ETV1, sequence (P50549 whole entry): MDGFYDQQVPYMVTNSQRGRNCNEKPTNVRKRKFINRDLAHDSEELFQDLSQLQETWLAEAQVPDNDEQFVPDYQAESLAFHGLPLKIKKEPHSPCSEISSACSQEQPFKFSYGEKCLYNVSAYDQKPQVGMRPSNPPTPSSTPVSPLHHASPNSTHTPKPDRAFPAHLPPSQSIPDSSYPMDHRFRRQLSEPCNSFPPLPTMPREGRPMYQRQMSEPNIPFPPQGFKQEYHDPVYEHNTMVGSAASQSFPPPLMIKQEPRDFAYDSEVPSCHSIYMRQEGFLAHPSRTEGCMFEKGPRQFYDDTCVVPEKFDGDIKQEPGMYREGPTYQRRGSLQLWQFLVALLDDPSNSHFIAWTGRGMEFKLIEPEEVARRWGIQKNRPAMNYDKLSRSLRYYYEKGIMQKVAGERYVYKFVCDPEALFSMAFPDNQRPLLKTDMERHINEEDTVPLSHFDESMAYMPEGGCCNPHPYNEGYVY
# ELF1, sequence (P32519 whole entry): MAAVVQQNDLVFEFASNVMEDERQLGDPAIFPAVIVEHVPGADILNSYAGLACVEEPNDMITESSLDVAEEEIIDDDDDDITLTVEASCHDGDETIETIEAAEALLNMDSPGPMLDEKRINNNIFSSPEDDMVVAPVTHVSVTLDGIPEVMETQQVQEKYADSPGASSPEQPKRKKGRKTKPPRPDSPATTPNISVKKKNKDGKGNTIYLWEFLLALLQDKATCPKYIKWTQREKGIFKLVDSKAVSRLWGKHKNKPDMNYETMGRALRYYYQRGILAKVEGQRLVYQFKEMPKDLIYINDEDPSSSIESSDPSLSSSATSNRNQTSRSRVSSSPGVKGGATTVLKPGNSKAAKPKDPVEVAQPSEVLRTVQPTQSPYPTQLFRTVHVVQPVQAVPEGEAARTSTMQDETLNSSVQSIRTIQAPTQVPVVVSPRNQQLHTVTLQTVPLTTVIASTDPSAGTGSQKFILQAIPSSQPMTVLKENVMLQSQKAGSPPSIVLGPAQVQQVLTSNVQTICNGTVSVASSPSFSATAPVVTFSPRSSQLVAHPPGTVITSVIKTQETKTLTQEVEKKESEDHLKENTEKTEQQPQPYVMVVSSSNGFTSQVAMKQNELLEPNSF
# CRX, sequence (O43186 whole entry): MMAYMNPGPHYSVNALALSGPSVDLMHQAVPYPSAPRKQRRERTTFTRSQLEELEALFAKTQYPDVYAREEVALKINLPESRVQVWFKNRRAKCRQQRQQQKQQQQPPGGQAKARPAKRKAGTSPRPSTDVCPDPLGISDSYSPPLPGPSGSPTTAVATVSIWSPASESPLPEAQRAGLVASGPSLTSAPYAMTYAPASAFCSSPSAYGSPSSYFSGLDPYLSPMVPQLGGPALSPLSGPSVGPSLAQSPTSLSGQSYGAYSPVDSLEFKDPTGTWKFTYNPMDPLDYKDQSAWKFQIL
# ELF4, sequence (Q99607 whole entry): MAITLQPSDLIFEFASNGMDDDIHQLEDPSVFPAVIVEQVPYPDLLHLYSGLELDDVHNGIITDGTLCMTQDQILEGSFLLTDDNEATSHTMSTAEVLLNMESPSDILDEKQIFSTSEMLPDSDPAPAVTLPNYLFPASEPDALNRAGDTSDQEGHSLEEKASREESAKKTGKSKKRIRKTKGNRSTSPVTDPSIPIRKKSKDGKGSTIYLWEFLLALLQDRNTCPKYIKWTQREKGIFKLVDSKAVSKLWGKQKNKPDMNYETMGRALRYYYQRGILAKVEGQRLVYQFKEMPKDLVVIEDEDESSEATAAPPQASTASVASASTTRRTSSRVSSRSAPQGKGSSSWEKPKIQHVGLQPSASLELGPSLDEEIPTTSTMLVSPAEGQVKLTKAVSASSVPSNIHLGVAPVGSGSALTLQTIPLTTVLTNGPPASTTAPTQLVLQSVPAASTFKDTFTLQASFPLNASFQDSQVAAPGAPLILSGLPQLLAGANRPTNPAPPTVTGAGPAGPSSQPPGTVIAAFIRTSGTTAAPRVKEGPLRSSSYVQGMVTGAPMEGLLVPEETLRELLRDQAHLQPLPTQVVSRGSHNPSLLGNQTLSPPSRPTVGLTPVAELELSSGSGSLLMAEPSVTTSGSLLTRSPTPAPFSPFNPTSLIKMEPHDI
sequence,measurement,setting,value
ACTCTG,binding signal,[1],"1.28 fold enrichment (6-mer frequency, TF over GST control)"
same,binding signal,[2],"1.23 fold enrichment (6-mer frequency, TF over GST control)"
same,binding signal,[3],"1.38 fold enrichment (6-mer frequency, TF over GST control)"
same,binding signal,[4],"1.24 fold enrichment (6-mer frequency, TF over GST control)"
same,binding signal,[5],"1.37 fold enrichment (6-mer frequency, TF over GST control)"
same,binding signal,[6],"1.33 fold enrichment (6-mer frequency, TF over GST control)"
same,binding signal,[7],"1.26 fold enrichment (6-mer frequency, TF over GST control)"
same,binding signal,[8],"1.21 fold enrichment (6-mer frequency, TF over GST control)"
same,binding signal,[9],"1.14 fold enrichment (6-mer frequency, TF over GST control)"
same,binding signal,[10],"1.27 fold enrichment (6-mer frequency, TF over GST control)"
same,binding signal,[11],"1.27 fold enrichment (6-mer frequency, TF over GST control)"
same,binding signal,[12],"1.12 fold enrichment (6-mer frequency, TF over GST control)"
same,binding signal,[13],"1.51 fold enrichment (6-mer frequency, TF over GST control)"
same,binding signal,[14],"1.24 fold enrichment (6-mer frequency, TF over GST control)"
same,binding signal,[15],"1.23 fold enrichment (6-mer frequency, TF over GST control)"
same,binding signal,[16],"1.23 fold enrichment (6-mer frequency, TF over GST control)"
same,binding signal,[17],"1.15 fold enrichment (6-mer frequency, TF over GST control)"
same,binding signal,[18],"1.12 fold enrichment (6-mer frequency, TF over GST control)"
same,binding signal,[19],"1.25 fold enrichment (6-mer frequency, TF over GST control)"
